{"source": "PubChem BioAssay (NCI)", "note": "Compounds without any hit were thinned out: in the full panel of roughly 83,000, 20% have a hit.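 Percent growth is the endpoint: 0 to 100 indicates growth inhibition (40 means 60% inhibition), 0 means no net growth, and negative values indicate cell death.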 The source made the active and inactive calls. How the source made its calls: active means growth percent below 10; inactive means the rest."}
{"test_system": "PC-3 prostate", "experiment": "NCI-60 one-dose screen, 48 h (100 = growth as untreated, 0 = no growth, -100 = all killed)", "details": "10 µM unless noted"}
{"smiles": "CC(C)(C)OC(=O)NC(CSCc1ccccc1)C(=O)ON1C(=O)CCC1=O", "note": "(configuration not stated)", "growth": "91.3% (inactive)"}
{"smiles": "Nc1cccc(Cl)c1N", "growth": "90.8% (inactive)"}
{"smiles": "C/C(=C\\c1ccc(OCC(=O)O)c(Cl)c1Cl)[N+](=O)[O-]", "growth": "92% (inactive)"}
{"smiles": "CCOC(=O)C1=C(C)NC(C)=C(C(=O)OCC)C1(C)C", "growth": "98.2% (inactive)"}
{"smiles": "N#C/C(=C1C=C/C(=N/O)C(Cl)=C/1)c1ccc(Cl)cc1", "growth": "22.2% (inactive)"}
{"smiles": "CCC(C)/C(=C\\C#N)NCCCN/C(=C/C#N)C(C)CC", "note": "(configuration not stated)", "growth": "89.4% (inactive)"}
{"smiles": "Cn1ncc2c(Sc3ccc(Cl)cc3)ncnc21", "growth": "78.1% (inactive)"}
{"smiles": "O=C(CSC1CCc2ccccc21)N/N=C/c1ccccc1O", "note": "(configuration not stated)", "growth": "50.6% (inactive)"}
{"smiles": "CC1(c2ccc(Cl)cc2)OC(=O)CC(=O)O1", "growth": "101% (inactive)"}
{"smiles": "O=C1C(Cl)=C(Nc2ccccn2)C(=O)c2ccccc21", "growth": "63.6% (inactive)"}
{"smiles": "CCCCCCCCCCCCCCCCNC(=O)OC(C)C", "growth": "-16.9% (active)"}
{"smiles": "Cc1ccc2nc(Cl)cc(=O)n2c1", "growth": "96.9% (inactive)"}
{"smiles": "CC1CCC(C)N(C)C1", "note": "(configuration not stated)", "growth": "87.5% (inactive)"}
{"smiles": "CCc1cnc(=S)n(-c2ccccc2)c1", "growth": "98.7% (inactive)"}
{"smiles": "CC(=O)Nc1nc(N)nc(NC(C)=O)c1N=O", "growth": "99.6% (inactive)"}
{"smiles": "COc1cc(C2CC(c3ccc4c(c3)OCO4)=NN2C(C)=O)cc(OC)c1OC", "note": "(configuration not stated)", "growth": "43.8% (inactive)"}
{"smiles": "O=C(c1ccccc1)C1OC1c1ccc([N+](=O)[O-])cc1", "note": "(configuration not stated)", "growth": "63.2% (inactive)"}
{"smiles": "COc1ccc2c(c1)C(c1cc(OC)c3c(c1)OCO3)C1=C(COC1=O)N2", "note": "(configuration not stated)", "growth": "21.9% (inactive)"}
{"smiles": "CC(=O)Nc1scc[n+]1Cc1ccccc1", "growth": "94.2% (inactive)"}
{"smiles": "C=C1CCC2C3(C)COC(c4ccccc4)OC3CCC2(C)C1/C=C/C1=CCOC1=O", "note": "(configuration not stated)", "growth": "26.6% (inactive)"}
{"smiles": "CCN(CC)CCOc1ccc(Cl)c(C)c1", "growth": "101% (inactive)"}
{"smiles": "O=C(Oc1ccccc1[N+](=O)[O-])C1CCCN1C(=O)OCc1ccccc1", "note": "(configuration not stated)", "growth": "97.3% (inactive)"}
{"smiles": "CC(=O)Nc1ccc(S(=O)(=O)n2ccc(-c3ccc4c(c3)CCC(C)(C)O4)n2)cc1", "growth": "44.4% (inactive)"}
{"smiles": "CC(C)(C)OC(=O)NCCc1ccc(N=C=S)cc1", "growth": "66.3% (inactive)"}
{"smiles": "COc1cc(C2CC(c3ccc4c(c3)OCO4)=NN2C=O)cc(OC)c1OC", "note": "(configuration not stated)", "growth": "47.9% (inactive)"}
{"smiles": "Nc1nc(=O)c2ccccc2s1", "growth": "99.4% (inactive)"}
{"smiles": "CN1C=CN(Cc2ccc(-c3ccccn3)nc2)[CH-]1.CN1C=CN(Cc2ccc(-c3ccccn3)nc2)[CH-]1.[Au+3]", "growth": "20.3% (inactive)"}
{"smiles": "COC(OC)c1ccccc1", "growth": "93.1% (inactive)"}
{"smiles": "C=C[C@@H]1C[C@H](O)Cc2cc(F)ccc2N1", "growth": "97.2% (inactive)"}
{"smiles": "CN(C)c1ncnc2c1ccn2C1OC(CO)C(O)C1O", "note": "(configuration not stated)", "growth": "13% (inactive)"}
{"smiles": "NC1=NN(O)C2=CC([N+](=O)[O-])C=CC2=N1", "note": "(configuration not stated)", "growth": "86.5% (inactive)"}
{"smiles": "O=C([O][Sn]([O]C(=O)c1ccccn1)([c]1ccccc1)[c]1ccccc1)c1ccccn1", "growth": "93.1% (inactive)"}
{"smiles": "C=C(C)[C@@H]1C[C@H](O)Cc2cc(F)ccc2N1", "growth": "91.6% (inactive)"}
{"smiles": "CNC(=S)NNC(=O)C1CC1", "growth": "102% (inactive)"}
{"smiles": "CCOC(=O)C1CCNC(=O)C1=O", "note": "(configuration not stated)", "growth": "105% (inactive)"}
{"smiles": "COc1ccc(CNCCCN2C(=O)c3ccc4c5c(ccc(c35)C2=O)C(=O)N(CCCNCCCCNCCCN)C4=O)c(OC)c1OC", "growth": "15.3% (inactive)"}
{"smiles": "Cc1ccc(S(=O)(=O)C2=C3C(=C(c4ccccc4)c4ccccc43)CN(S(=O)(=O)c3ccc(C)cc3)C2)cc1", "growth": "30.1% (inactive)"}
{"smiles": "COc1cc2c(c(OC)c1OC)-c1ccc(N)c(=O)cc1[C@@H](NC(C)=O)CC2", "growth": "29.3% (inactive)"}
{"test_system": "SK-MEL-5 melanoma", "experiment": "NCI-60 one-dose screen, 48 h (100 = growth as untreated, 0 = no growth, -100 = all killed)", "details": "10 µM unless noted"}
{"smiles": "CC(C)(C)OC(=O)NC(CSCc1ccccc1)C(=O)ON1C(=O)CCC1=O", "note": "(configuration not stated)", "growth": "114% (inactive)"}
{"smiles": "Nc1cccc(Cl)c1N", "growth": "104% (inactive)"}
{"smiles": "C/C(=C\\c1ccc(OCC(=O)O)c(Cl)c1Cl)[N+](=O)[O-]", "growth": "109% (inactive)"}
{"smiles": "CCOC(=O)C1=C(C)NC(C)=C(C(=O)OCC)C1(C)C", "growth": "97.7% (inactive)"}
{"smiles": "N#C/C(=C1C=C/C(=N/O)C(Cl)=C/1)c1ccc(Cl)cc1", "growth": "93.5% (inactive)"}
{"smiles": "CCC(C)/C(=C\\C#N)NCCCN/C(=C/C#N)C(C)CC", "note": "(configuration not stated)", "growth": "108% (inactive)"}
{"smiles": "Cn1ncc2c(Sc3ccc(Cl)cc3)ncnc21", "growth": "90.1% (inactive)"}
{"smiles": "O=C(CSC1CCc2ccccc21)N/N=C/c1ccccc1O", "note": "(configuration not stated)", "growth": "47.7% (inactive)"}
{"smiles": "CC1(c2ccc(Cl)cc2)OC(=O)CC(=O)O1", "growth": "110% (inactive)"}
{"smiles": "O=C1C(Cl)=C(Nc2ccccn2)C(=O)c2ccccc21", "growth": "-84.2% (active)"}
{"smiles": "Cc1ccc2nc(Cl)cc(=O)n2c1", "growth": "120% (inactive)"}
{"smiles": "CC1CCC(C)N(C)C1", "note": "(configuration not stated)", "growth": "107% (inactive)"}
{"smiles": "CCc1cnc(=S)n(-c2ccccc2)c1", "growth": "117% (inactive)"}
{"smiles": "CC(=O)Nc1nc(N)nc(NC(C)=O)c1N=O", "growth": "114% (inactive)"}
{"smiles": "COc1cc(C2CC(c3ccc4c(c3)OCO4)=NN2C(C)=O)cc(OC)c1OC", "note": "(configuration not stated)", "growth": "11.7% (inactive)"}
{"smiles": "CC(=O)Nc1scc[n+]1Cc1ccccc1", "growth": "117% (inactive)"}
{"smiles": "C=C1CCC2C3(C)COC(c4ccccc4)OC3CCC2(C)C1/C=C/C1=CCOC1=O", "note": "(configuration not stated)", "growth": "76.5% (inactive)"}
{"smiles": "O=C(Oc1ccccc1[N+](=O)[O-])C1CCCN1C(=O)OCc1ccccc1", "note": "(configuration not stated)", "growth": "101% (inactive)"}
{"smiles": "CC(=O)Nc1ccc(S(=O)(=O)n2ccc(-c3ccc4c(c3)CCC(C)(C)O4)n2)cc1", "growth": "26.3% (inactive)"}
{"smiles": "O=C1CCCCC1(c1ccccc1)c1ccccc1", "growth": "99.1% (inactive)"}
{"smiles": "CN1C=CN(Cc2ccc(-c3ccccn3)nc2)[CH-]1.CN1C=CN(Cc2ccc(-c3ccccn3)nc2)[CH-]1.[Au+3]", "growth": "37.8% (inactive)"}
{"smiles": "COC(OC)c1ccccc1", "growth": "107% (inactive)"}
{"smiles": "C=C[C@@H]1C[C@H](O)Cc2cc(F)ccc2N1", "growth": "93.3% (inactive)"}
{"smiles": "CN(C)c1ncnc2c1ccn2C1OC(CO)C(O)C1O", "note": "(configuration not stated)", "growth": "89.5% (inactive)"}
{"smiles": "NC1=NN(O)C2=CC([N+](=O)[O-])C=CC2=N1", "note": "(configuration not stated)", "growth": "109% (inactive)"}
{"smiles": "O=C([O][Sn]([O]C(=O)c1ccccn1)([c]1ccccc1)[c]1ccccc1)c1ccccn1", "growth": "84.3% (inactive)"}
{"smiles": "C=C(C)[C@@H]1C[C@H](O)Cc2cc(F)ccc2N1", "growth": "99.3% (inactive)"}
{"smiles": "CCOC(=O)C1CCNC(=O)C1=O", "note": "(configuration not stated)", "growth": "101% (inactive)"}
{"smiles": "COc1cc2c(c(OC)c1OC)-c1ccc(N)c(=O)cc1[C@@H](NC(C)=O)CC2", "growth": "-54.3% (active)"}
